{"source": "PubChem BioAssay (NCATS)", "key": {"[1]": {"assay": "AP1 Signaling Pathway (AID 357); further: on the % scale 0 is the no-effect control and ±100 the full control effect", "details": "ME-180 AP-1-bla reporter, EGF-induced, beta-lactamase ratio, 5 h", "procedure,_shortened": "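In this screen, ME-180 cells in Opti-MEM with 0.5% dialyzed FBS received EC50 EGF and compound titrations for 5 h. AP-1 reporter beta-lactamase was detected via CCF4 ratio, giving AC50 for positive and negative modulators.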"}, "[2]": {"biological_target": "Cytochrome P450 1A2 (Homo sapiens) (UniProt P05177)", "sequence (P05177 whole entry, looked up)": "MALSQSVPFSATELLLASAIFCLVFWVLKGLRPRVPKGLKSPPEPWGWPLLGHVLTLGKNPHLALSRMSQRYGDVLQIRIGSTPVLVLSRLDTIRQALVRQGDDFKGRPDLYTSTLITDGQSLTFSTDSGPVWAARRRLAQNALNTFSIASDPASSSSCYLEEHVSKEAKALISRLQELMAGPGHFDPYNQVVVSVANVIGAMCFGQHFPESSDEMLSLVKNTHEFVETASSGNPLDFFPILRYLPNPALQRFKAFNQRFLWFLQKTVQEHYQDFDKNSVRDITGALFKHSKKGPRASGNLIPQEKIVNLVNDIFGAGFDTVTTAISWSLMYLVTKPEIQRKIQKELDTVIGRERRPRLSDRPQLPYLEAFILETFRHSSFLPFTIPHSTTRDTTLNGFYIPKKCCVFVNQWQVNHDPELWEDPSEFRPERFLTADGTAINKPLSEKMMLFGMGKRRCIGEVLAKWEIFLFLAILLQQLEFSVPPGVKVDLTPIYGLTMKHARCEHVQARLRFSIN", "assay": "p450-cyp1a2 (AID 410; calls by dose curve; further: potency means the concentration at half of the fitted maximal effect)", "details": "recombinant CYP1A2, luciferin-ME demethylation, luminescence; series mostly up to 57 µM", "procedure,_shortened": "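Luminescent demethylation readout: Luciferin-ME (100uM, equal to Km) turned over by 20nM CYP1A2 for 60 min at room temperature after NADPH regeneration addition, following 10 min compound preincubation. Normalization used 57 uM furafylline as full inhibition.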"}, "[3]": {"assay": "NFAT Signaling Pathway (AID 444);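 further: carbachol stimulus at about its EC50 of 1 µM final; on the % scale 0 is the no-effect control and ±100 the full control effect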", "details": "Jurkat NFAT-bla M1, carbachol, beta-lactamase ratio, 5 h", "procedure,_shortened": "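Jurkat cells with NFAT-driven β-lactamase reporter and co-expressed M1 receptor, stimulated with carbachol (final 1 uM, ~EC50), compound titration, 5 h at 37 °C. CCF4 loaded 1 h at RT; 460/530 nm ratio gave %activity and AC50.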"}, "[4]": {"assay": "Stat Signaling Pathway (AID 446);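 further: ME-180 cervical cancer cells given 40 pM IL-6 alongside compound; on the % scale 0 is the no-effect control and ±100 the full control effect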", "details": "ME-180 SIE beta-lactamase reporter, IL-6 stimulated, 5 h", "procedure,_shortened": "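Emission at 460 and 530 nm (excitation 405 nm) reports SIE-controlled beta-lactamase in ME-180 cells. Cells received compound with 40 pM IL-6 for 5 hrs at 37 C; data scaled between 300 pM IL-6 and 125 nM JAK-inhibitor controls.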"}, "[5]": {"assay": "Cell Viability - BJ (AID 421; calls by dose curve; further: potency means the concentration at half of the fitted maximal effect)", "details": "BJ fibroblast viability, qHTS", "procedure,_shortened": "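Cytotoxicity in human BJ foreskin fibroblasts is scored as loss of cellular ATP after a 40-hour exposure, measured by luciferase luminescence. Controls are DMSO and 100 uM tamoxifen.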"}, "[6]": {"assay": "Cell Viability - Hek293 (AID 427;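 active means compounds whose dose-response curve shows a full or clear partial loss of cell viability, called from curve shape rather than a numeric limit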; further: potency means the concentration at half of the fitted maximal effect)", "details": "qHTS", "procedure,_shortened": "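qHTS, human embryonic kidney (adenovirus-transformed) cells; 40 hr cpd, 37 °C; CellTiter-Glo ATP luminescence. Norm: DMSO = 0, 100 uM tamoxifen = 100% inhibition. Hill-fit AC50.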"}, "[7]": {"assay": "Cell Viability - HepG2 (AID 433; calls by dose curve;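 further: potency means the concentration at half of the fitted maximal effect; potency for ATP loss meaning cytotoxicity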)", "details": "qHTS", "procedure,_shortened": "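Cytotoxicity is scored as loss of intracellular ATP in HepG2 cells exposed to compounds for 40 h. Concentration-response curves, normalized to DMSO and 100 uM tamoxifen, give AC50 values.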"}, "[8]": {"assay": "Cell Viability - MRC5 (AID 434; calls by dose curve;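 further: potency means the concentration at half of the fitted maximal effect; potency reflects cytotoxicity seen as loss of intracellular ATP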)", "details": "MRC5 lung fibroblast viability, qHTS", "procedure,_shortened": "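ATP luminescence read-out (CellTiter-Glo, 20 min RT) after 40 hr, 37 °C compound exposure of 1500 MRC5 cells/well. Data normalized to DMSO (basal) and 100 uM tamoxifen (100% inhibition); AC50 from standard Hill equation.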"}, "[9]": {"assay": "Cell Viability - SK-N-SH (AID 435; calls by dose curve; further: potency means the concentration at half of the fitted maximal effect)", "details": "SK-N-SH neuroblastoma cell viability qHTS", "procedure,_shortened": "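Cells seeded at 1500 per well and incubated 5 hr at 37 °C. Compound added, then 40 hr at 37 °C. CellTiter-Glo added, 20 min at room temperature, luminescence read.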"}}, "note": "Values joined by “and” are separate entries in the source; they are usually repeats but may differ in a detail not shown here. Identical values can stand only once. Results filed as inconclusive are left out. Values without a mark were called inactive. Active and inactive are the calls of the source. Unless noted, the call rests on the fitted dose curve; in most records, active means well fitted curve in either direction with a large enough effect (not every such curve was filed as active); inconclusive means small, poorly fitted or top-dose-only effect, or another doubt; inactive means flat fitted curve, though single readings scatter."}
{"smiles": "C[C@@H]1O[C@H](C[N+](C)(C)C)C[C@H]1O", "values": [{"measurement": "activity change, negative = inhibition", "setting": "[1]; at 38 µM (top of the series)", "value": 15.5, "unit": "%"}]}
{"smiles": "Cn1cnc(CCN)c1", "values": [{"measurement": "activity change, negative = inhibition", "setting": "[1]; at 38 µM (top of the series)", "value": 7.44, "unit": "%"}, {"measurement": "Potency", "setting": "[2]", "value": "inactive"}, {"measurement": "activity change, negative = inhibition", "setting": "[3]; at 38 µM (top of the series)", "value": 6.43, "unit": "%"}, {"measurement": "activity, negative = inhibition", "setting": "[4]; at 38 µM (top of the series)", "value": 0.0099, "unit": "%"}]}
{"smiles": "CCCN(CCC)[C@@H]1CCc2ccc(O)cc2C1", "values": [{"measurement": "activity change, negative = inhibition", "setting": "[1]; at 38 µM (top of the series)", "value": "4.4% and -2.26%"}, {"measurement": "Potency", "setting": "[2]", "value": "inactive"}, {"measurement": "activity, negative = inhibition", "setting": "[4]; at 38 µM (top of the series)", "value": "-20.3% and 11.5%"}]}
{"smiles": "Clc1cnc(Oc2ccc(Oc3ncc(Cl)cc3Cl)cc2)c(Cl)c1", "values": [{"measurement": "activity change, negative = inhibition", "setting": "[1]; at 38 µM (top of the series)", "value": 8.39, "unit": "%"}, {"measurement": "Potency", "setting": "[2]", "value": "inactive"}, {"measurement": "activity, negative = inhibition", "setting": "[4]; at 38 µM (top of the series)", "value": 1.75, "unit": "%"}]}
{"smiles": "CN[C@@H]1C[C@@H](c2ccc(Cl)c(Cl)c2)c2ccccc21", "values": [{"measurement": "activity change, negative = inhibition", "setting": "[1]; at 38 µM (top of the series)", "value": 23.3, "unit": "%"}, {"measurement": "activity change, negative = inhibition", "setting": "[3]; at 38 µM (top of the series)", "value": -14.3, "unit": "%"}]}
{"smiles": "NCc1cc(=O)[nH]o1", "values": [{"measurement": "activity change, negative = inhibition", "setting": "[1]; at 38 µM (top of the series)", "value": 1.2, "unit": "%"}, {"measurement": "Potency", "setting": "[2]", "value": "inactive"}, {"measurement": "activity change, negative = inhibition", "setting": "[3]; at 38 µM (top of the series)", "value": 7.89, "unit": "%"}, {"measurement": "activity, negative = inhibition", "setting": "[4]; at 38 µM (top of the series)", "value": -1.4, "unit": "%"}]}
{"smiles": "CCCN1CCO[C@@H]2c3cc(O)ccc3OC[C@H]21", "values": [{"measurement": "activity change, negative = inhibition", "setting": "[1]; at 38 µM (top of the series)", "value": "-14.2% and 2.45%"}, {"measurement": "activity change, negative = inhibition", "setting": "[3]; at 38 µM (top of the series)", "value": "8.87% and 8.95%"}, {"measurement": "activity, negative = inhibition", "setting": "[4]; at 38 µM (top of the series)", "value": "12% and -17.6%"}]}
{"smiles": "CNCCc1c[nH]c2ccc(O)cc12", "values": [{"measurement": "activity change, negative = inhibition", "setting": "[1]; at 38 µM (top of the series)", "value": 7.75, "unit": "%"}, {"measurement": "Potency", "setting": "[2]", "value": "inactive"}, {"measurement": "activity change, negative = inhibition", "setting": "[3]; at 38 µM (top of the series)", "value": 12.8, "unit": "%"}, {"measurement": "activity, negative = inhibition", "setting": "[4]; at 38 µM (top of the series)", "value": -2.52, "unit": "%"}]}
{"smiles": "CCCN1CCC[C@H](c2cccc(O)c2)C1", "values": [{"measurement": "activity change, negative = inhibition", "setting": "[1]; at 38 µM (top of the series)", "value": "-0.74% and -8.16%"}, {"measurement": "Potency", "setting": "[2]", "value": "inactive"}, {"measurement": "activity change, negative = inhibition", "setting": "[3]; at 38 µM (top of the series)", "value": "-6.4% and -13.2%"}, {"measurement": "activity, negative = inhibition", "setting": "[4]; at 38 µM (top of the series)", "value": "0.0297% and 5.34%"}]}
{"smiles": "NCCc1c[nH]c2ccccc12", "values": [{"measurement": "activity change, negative = inhibition", "setting": "[1]; at 38 µM (top of the series)", "value": -5.53, "unit": "%"}, {"measurement": "Potency", "setting": "[2]", "value": "3.16 µM (active)"}, {"measurement": "activity change, negative = inhibition", "setting": "[3]; at 38 µM (top of the series)", "value": -3.55, "unit": "%"}, {"measurement": "activity, negative = inhibition", "setting": "[4]; at 38 µM (top of the series)", "value": -11.1, "unit": "%"}]}
{"smiles": "CC(C)Oc1cccnc1N(C)C1CCN(Cc2ccccc2)CC1", "values": [{"measurement": "activity change, negative = inhibition", "setting": "[1]; at 38 µM (top of the series)", "value": 2.27, "unit": "%"}, {"measurement": "Potency", "setting": "[2]", "value": "inactive"}]}
{"smiles": "CN(C)[C@@H]1C(=O)C(C(N)=O)=C(O)[C@@]2(O)C(=O)C3=C(O)c4c(O)cccc4[C@@](C)(O)[C@H]3[C@H](O)[C@@H]12", "values": [{"measurement": "activity change, negative = inhibition", "setting": "[1]; at 17.2 µM (top of the series)", "value": 12.6, "unit": "%"}, {"measurement": "Potency", "setting": "[5]", "value": "> 92", "unit": "µM"}, {"measurement": "Potency", "setting": "[6]", "value": "> 92", "unit": "µM"}, {"measurement": "Potency", "setting": "[7]", "value": "> 92", "unit": "µM"}, {"measurement": "Potency", "setting": "[8]", "value": "> 92", "unit": "µM"}, {"measurement": "Potency", "setting": "[9]", "value": "> 92", "unit": "µM"}, {"measurement": "activity change, negative = inhibition", "setting": "[3]; at 17.2 µM (top of the series)", "value": 0.604, "unit": "%"}, {"measurement": "activity, negative = inhibition", "setting": "[4]; at 17.2 µM (top of the series)", "value": 3.84, "unit": "%"}]}
{"smiles": "Cc1nccc2c1[nH]c1ccccc12", "values": [{"measurement": "activity change, negative = inhibition", "setting": "[1]; at 17.2 µM (top of the series)", "value": -6.36, "unit": "%"}, {"measurement": "activity change, negative = inhibition", "setting": "[1]; at 38 µM (top of the series)", "value": -14.9, "unit": "%"}, {"measurement": "Potency", "setting": "[2]", "value": "3.98 µM (active) and 1.26 µM (active) and 631 nM (active)"}, {"measurement": "activity change, negative = inhibition", "setting": "[3]; at 17.2 µM (top of the series)", "value": -12.1, "unit": "%"}, {"measurement": "activity change, negative = inhibition", "setting": "[3]; at 38 µM (top of the series)", "value": -12.6, "unit": "%"}, {"measurement": "activity, negative = inhibition", "setting": "[4]; at 17.2 µM (top of the series)", "value": 1.58, "unit": "%"}, {"measurement": "activity, negative = inhibition", "setting": "[4]; at 38 µM (top of the series)", "value": 11, "unit": "%"}]}
{"smiles": "COc1ccc2c(c[n+](C)c3c4cc5c(cc4ccc23)OCO5)c1OC", "values": [{"measurement": "activity change, negative = inhibition", "setting": "[1]; at 38 µM (top of the series)", "value": 1.37, "unit": "%"}, {"measurement": "Potency", "setting": "[2]", "value": "10 µM (active)"}]}
{"smiles": "c1ccc(CCCN2CCN(CCOC(c3ccccc3)c3ccccc3)CC2)cc1", "values": [{"measurement": "activity change, negative = inhibition", "setting": "[1]; at 38 µM (top of the series)", "value": -23, "unit": "%"}, {"measurement": "activity change, negative = inhibition", "setting": "[3]; at 38 µM (top of the series)", "value": "-82.7% (active)"}, {"measurement": "activity, negative = inhibition", "setting": "[4]; at 38 µM (top of the series)", "value": -17.9, "unit": "%"}]}
